In the supplement of paper PMC9925115:
Structures can show the parent of a compound that is named as a salt.

test system: FLX1 + dox-induced PRKAR1A G325D; assay: difference in log2 fold change of viability vs plate median (dox-induced PRKAR1A G325D minus uninduced); higher = compound less effective when PKA is inhibited; details: concentration: not stated (2 or 5 uM); 5 days
Protocol: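 For each plate a log2 fold change vs the plate median was derived, and the values without dox were subtracted from those with dox, averaged over three biological replicates.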

Row | Compound | difference in log2 fold change of viability
1 | Cc1cc(CS(=O)(=O)c2ccccc2)cc(OCc2ccc(CN3CCC[C@@H]3CO)cc2)c1 | 0.461
2 | CN(C)CCOc1ccc(-c2nc(-c3ccncc3)c(-c3ccc4c(c3)CC/C4=N\O)[nH]2)cc1 | -1.73
3 | CCCNC(=O)Nc1ccc(Oc2ncnc3cc(OC)c(OC)cc23)cc1Cl | -0.22
4 | COc1c(C)c(C(=O)c2ccc(N)c(C(=O)O)c2)n2ccccc12 | 0.093
5 | CN1CCN(C2CCN(C(=O)Nc3cc(Oc4ccc(NC(=O)C5(C(=O)Nc6ccc(F)cc6)CC5)c(F)c4)ccn3)CC2)CC1 [Golvatinib (E7050)] | 0.0894
6 | Cc1cc(Nc2ncc(Cl)c(Nc3ccccc3S(=O)(=O)C(C)C)n2)c(OC(C)C)cc1C1CCNCC1 [Ceritinib (LDK378)] | 0.032
7 | Nc1ccc(-c2ccc3ncc4ccc(=O)n(-c5cccc(C(F)(F)F)c5)c4c3c2)cn1 [Torin 2] | 0.605
8 | N#CCNC(=O)c1ccc(-c2ccnc(Nc3ccc(N4CCOCC4)cc3)n2)cc1 [Momelotinib (CYT387)] | 0.708
9 | CC(C)n1nc(-c2ccc3oc(N)nc3c2)c2c(N)ncnc21 | -0.0452
10 | CNC(=O)c1ccccc1Nc1nc(Nc2ccc(N3CCOCC3)cc2OC)ncc1Cl | -1.51
11 | N#CC(=C(/N)Sc1ccccc1N)/C(C#N)=C(\N)Sc1ccccc1N | 0.518
12 | CCn1c(N)c(C(=O)NC)c(=O)c2ccc(C#CC(C)(O)COC)nc21 (stereo not given) | 0.0292
13 | COc1ccc(-c2ccc3c(N4CCOCC4)nc(N4C[C@@H](C)O[C@@H](C)C4)nc3n2)cc1CO | 0.463
14 | COc1cc2nccc(Oc3ccc(NC(=O)NC4CC4)c(Cl)c3)c2cc1C(N)=O [Lenvatinib (E7080)] | -0.0902
15 | CCOC(=O)c1cnc2ccc(-c3cncc(NS(=O)(=O)c4ccccc4)c3)cn12 | 0.663
16 | O=C(c1ccc(/C=C/c2n[nH]c3ccccc23)cc1)N1CCNCC1 | -0.0816
17 | CNC(=O)c1ccccc1Sc1ccc2c(/C=C/c3ccccn3)n[nH]c2c1 [Axitinib] | -0.125
18 | COc1ccc2c(Oc3ccc(NC(=O)c4c(C)n(CC(C)(C)O)n(-c5ccccc5)c4=O)nc3)ccnc2c1 | 0.00712
19 | Cc1ccc(Nc2nccc(N(C)c3ccc4c(C)n(C)nc4c3)n2)cc1S(N)(=O)=O [Pazopanib] | 0.0453
20 | CNC(=O)Nc1ccc(-c2nc(N3CC4CCC(C3)O4)c3cnn(C4CCC5(CC4)OCCO5)c3n2)cc1 | 1.48

Row | Compound | difference in log2 fold change of viability
21 | O=C(c1ccc(Nc2nccc(-c3cc4ccccc4s3)n2)cc1)N1CCC(N2CCCC2)CC1 [IKK-16 (IKK Inhibitor VII)] | 0.096
22 | CCS(=O)(=O)c1cccc(-c2cc(C(=O)NC3CCN(C)CC3)c(C)c3[nH]c4ncc(C)cc4c23)c1 | -0.102
23 | Cc1c(CN2CCN(C(=O)[C@H](C)O)CC2)sc2c(N3CCOCC3)nc(-c3cnc(N)nc3)nc12 [Apitolisib (GDC-0980, RG7422)] | 0.628
24 | COc1cc2nccc(Oc3ccc(NC(=O)Nc4cc(C)on4)c(Cl)c3)c2cc1OC [Tivozanib (AV-951)] | -0.0533
25 | O=c1sn(-c2cccc3ccccc23)c(=O)n1Cc1ccccc1 [Tideglusib] | 1.01
26 | O=C(NC[C@H](O)CO)c1ccncc1Nc1ccc(I)cc1F | -1.7
27 | O=C1NC(=O)C(c2ccccc2[N+](=O)[O-])=C1Nc1ccc(O)c(Cl)c1 | -0.00686
28 | CN(C)Cc1cccc(N=C(c2ccccc2)c2c(O)[nH]c3cc(C(=O)N(C)C)ccc23)c1 | 0.0526
29 | Cc1cc(C(=O)NOCCO)c(Nc2ccc(I)cc2F)n(C)c1=O | -0.818
30 | Cc1nc(Nc2n[nH]c3c2CN(C(=O)N[C@H](CN(C)C)c2ccccc2)C3(C)C)c2sccc2n1 | 0.871
31 | CC(C)n1nc(-c2cc3cc(O)ccc3[nH]2)c2c(N)ncnc21 [Torkinib (PP242)] | 0.611
32 | Nc1ccc(C(=O)Nc2cccc(-c3nc(N4CCOCC4)c4oc5ncccc5c4n3)c2)cn1 | 0.262
33 | CNC(=O)c1cc(Oc2ccc(NC(=O)Nc3ccc(Cl)c(C(F)(F)F)c3)cc2)ccn1 [Sorafenib Tosylate] | -0.44
34 | O=C(Cc1ccc(-c2ccc(OCCN3CCOCC3)cc2)cn1)NCc1ccccc1 | 0.213
35 | CCn1c(-c2nonc2N)nc2c(C#CC(C)(C)O)ncc(OC[C@H]3CCCNC3)c21 | 0.00672
36 | Oc1cccc(-c2nc(N3CCOCC3)c3oc4ncccc4c3n2)c1 | 0.496
37 | Cn1cnc(N)c2ncnc1-2 [3-Methyladenine (3-MA)] | 0.548
38 | O=C(NC1CCNCC1)c1n[nH]cc1NC(=O)c1c(Cl)cccc1Cl | 0.272
39 | CN1CC[C@H](c2c(O)cc(O)c3c(=O)cc(-c4ccccc4Cl)oc23)[C@H](O)C1 [Flavopiridol (Alvocidib)] | 0.251
40 | CC[C@@H]1C(=O)N(C)c2cnc(Nc3ccc(C(=O)NC4CCN(C)CC4)cc3OC)nc2N1C1CCCC1 | 0.0323
